The panel holds about 83,000 compounds, 20% with a hit somewhere; the sample as a whole holds those more often.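 Compound tested at a single concentration for 48 hours in 96-well plates; a percent growth value below 10 was scored as active.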 Calls of active or inactive are those of the source.
Tests used:
Assay in all cases: NCI-60 one-dose screen, 48 h (100 = growth as untreated, 0 = no growth, -100 = all killed)
Settings in all cases: 10 µM unless noted
DU-145 prostate = tested on: DU-145 prostate
K-562 leukemia = tested on: K-562 leukemia
MALME-3M melanoma = tested on: MALME-3M melanoma
MDA-MB-231 breast = tested on: MDA-MB-231 breast
RXF 393 renal = tested on: RXF 393 renal
SF-268 CNS = tested on: SF-268 CNS
SF-295 CNS = tested on: SF-295 CNS
SF-539 CNS = tested on: SF-539 CNS
UACC-257 melanoma = tested on: UACC-257 melanoma
M14 melanoma = tested on: M14 melanoma

Measured: growth

CCCSc1nnc(-c2sc3nc4ccccc4n3c2C)o1
inactive: DU-145 prostate 103% | K-562 leukemia 97.4% | MALME-3M melanoma 116% | MDA-MB-231 breast 108% | RXF 393 renal 87.3% | SF-268 CNS 115% | SF-295 CNS 105% | SF-539 CNS 108% | UACC-257 melanoma 102%

O=S(=O)(c1nc(-c2ccc(Br)cc2)oc1-c1ccc(Cl)cc1)N1CCCC(O)C1 (centres undefined)
inactive: DU-145 prostate 72.6% | K-562 leukemia 33.8% | MALME-3M melanoma 74.8% | MDA-MB-231 breast 60% | RXF 393 renal 51.3% | SF-268 CNS 63% | SF-295 CNS 58.1% | SF-539 CNS 84.5% | UACC-257 melanoma 80.3% | M14 melanoma 69.7%

COc1ccc(NC(=O)Cn2c(/C=C/c3cccc(Br)c3)nc3ccccc3c2=O)cc1
inactive: DU-145 prostate 79.1% | K-562 leukemia 86.3% | MALME-3M melanoma 48.7% | SF-268 CNS 65.2% | SF-295 CNS 48.9% | UACC-257 melanoma 71.1% | M14 melanoma 50.2%
active: MDA-MB-231 breast -38.4% | RXF 393 renal -16.3% | SF-539 CNS -23.4%

O=C(N/N=C/c1occc1Br)c1[nH]c2ccc(Br)cc2c1-c1ccccc1
active: DU-145 prostate -78.4% | K-562 leukemia 6.6% | MALME-3M melanoma -94.9% | MDA-MB-231 breast -83.1% | RXF 393 renal -88.2% | SF-268 CNS -65.9% | SF-295 CNS -91.2% | SF-539 CNS -100% | UACC-257 melanoma -68.2% | M14 melanoma -84.5%

COc1cc(CNC(=O)C[C@H](C)CCC=C(C)C)ccc1OCc1cn(-c2ccc(Cl)cc2Cl)nn1
inactive: DU-145 prostate 90.5% | K-562 leukemia 81.4% | MALME-3M melanoma 79.3% | MDA-MB-231 breast 59.7% | RXF 393 renal 14.1% | SF-268 CNS 52.3% | SF-295 CNS 41.8% | SF-539 CNS 66.9% | UACC-257 melanoma 92% | M14 melanoma 102%

O=C(c1ccc(O)cc1)C1[C@H](c2ccccc2Br)[C@@H](c2ccccc2)NC12C(=O)Nc1ccccc12 (some centres undefined)
inactive: DU-145 prostate 63.1% | K-562 leukemia 29.4% | MALME-3M melanoma 71.6% | MDA-MB-231 breast 41% | RXF 393 renal 20.8% | SF-268 CNS 49.1% | SF-295 CNS 27.9% | SF-539 CNS 55% | UACC-257 melanoma 45.8% | M14 melanoma 58.6%

Cc1ccc2nc(SCc3ccccc3F)n(-c3ccccc3)c(=O)c2c1
inactive: DU-145 prostate 108% | K-562 leukemia 83.8% | MALME-3M melanoma 118% | MDA-MB-231 breast 76.1% | RXF 393 renal 104% | SF-268 CNS 113% | SF-295 CNS 89.5% | SF-539 CNS 99.5% | UACC-257 melanoma 106% | M14 melanoma 95.3%

O=C(CSc1nnc(-c2ccc(-c3nc4ccccc4[nH]3)cc2)o1)Nc1ccc(Cl)cc1
inactive: DU-145 prostate 13.1% | K-562 leukemia 10.7% | MALME-3M melanoma 29.1% | SF-268 CNS 38.5% | SF-295 CNS 39% | UACC-257 melanoma 48.9%
active: MDA-MB-231 breast -24.9% | RXF 393 renal -61.7% | SF-539 CNS -94.2% | M14 melanoma -0.25%

COc1cc(C=O)ccc1OC(=O)c1cc(-c2ccc(C)cc2)n(-c2ccc(S(C)(=O)=O)cc2)n1
inactive: DU-145 prostate 108% | K-562 leukemia 86.5% | MALME-3M melanoma 102% | MDA-MB-231 breast 97.3% | RXF 393 renal 117% | SF-268 CNS 116% | SF-295 CNS 103% | SF-539 CNS 105% | UACC-257 melanoma 101% | M14 melanoma 109%

Cc1[nH]nc2ccc3nc(-c4cnn(CCO)c4)c4c(c3c12)CCCC4
inactive: DU-145 prostate 37.9% | K-562 leukemia 38.5% | MALME-3M melanoma 41% | MDA-MB-231 breast 40% | SF-268 CNS 58.1% | SF-295 CNS 43.4% | SF-539 CNS 33.7% | UACC-257 melanoma 83.1% | M14 melanoma 27.4%
active: RXF 393 renal -6.62%

O=C1N/C(=N\c2nccs2)S/C1=C\c1ccc([N+](=O)[O-])cc1
inactive: DU-145 prostate 39.9% | K-562 leukemia 13.3% | MALME-3M melanoma 28.4% | MDA-MB-231 breast 10.8% | SF-268 CNS 19.9% | SF-295 CNS 15%
active: RXF 393 renal 8.41% | SF-539 CNS 4.72% | UACC-257 melanoma 8.51% | M14 melanoma 5.66%

Fc1ccc(F)c(CNc2nc(SCCN3CCOCC3)nc3c2cnn3CC(Cl)c2ccc(Br)cc2)c1 (centres undefined)
inactive: DU-145 prostate 43.3% | K-562 leukemia 10.6% | SF-268 CNS 30.1% | SF-539 CNS 17.9% | M14 melanoma 18.1%
active: MALME-3M melanoma -30% | MDA-MB-231 breast 6.86% | RXF 393 renal -4.06% | SF-295 CNS 5.06% | UACC-257 melanoma 6.07%

From PubChem BioAssay (NCI)
